The whole screen tested about 280,000 compounds, of which about 2,600 (0.93%) were called active. Not shown: some 8% with an inconclusive outcome. The sample as a whole holds a higher share of actives than the screen did. Values without a mark were called inactive. Calls come from the whole dose curve; as a rule, active = well fitted curve in the direction sought with a large enough effect; inconclusive = small, poorly fitted or top-dose-only effect; inactive = flat fitted curve, though single readings scatter.
Assay: Counterscreen qHTS for Inhibitors of Tau Fibril Formation, Fluorescence Polarization; note: nearly all actives have a fitted effect of over 55% in size
Conditions: tau K18 P301L Alexa594 fluorescence, heparin fibrillization; series mostly up to 57.7 µM; activity change, negative = decrease: at the top concentration
Outline: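 Human tau K18 P301L (15 uM unlabeled, 0.24 uM Alexa 594-labeled) in 100 mM sodium acetate pH 7 with 20 uM heparin, 6 hr at 37 C. ThT 30 uM added, 1 hr ambient; Alexa 594 FP and total fluorescence read at 555/632 nm.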
% is set by controls: 0 for no effect and ±100 for the full control effect; potency is the fitted concentration of half-maximal effect; tags give direction and shape of the fitted curve or compound fluorescence and quenching.

Compound	activity change, negative = decrease	Potency
CCOCCc1nn2c(=O)cc(COC(=O)CNC(=O)c3ccc(C(C)(C)C)cc3)nc2s1	-6.12%	–
CCCNC(=O)CCn1nc(-c2ccccc2)c2ccccc2c1=O	-6.14%	–
Cc1cccc(NC(=S)NCc2ccc3[nH]c4c(c3c2)CCCC4)c1	–	14.1 µM [quencher] (active)
Cc1ccc(C(=O)Nc2ccc(C(=O)O)cc2)cc1S(=O)(=O)Nc1ccccc1	-3.09%	–
Cc1ccc(Nc2ccc3cc(S(=O)(=O)N4CCCCC4)ccc3n2)cc1F	–	7.08 µM [quencher] (active)
Cc1ccc(C)c(N2CCN(c3ccc4cc(S(=O)(=O)N5CCC(C)CC5)ccc4n3)CC2)c1	-0.575%	–
CCOc1ccc(-n2c(C)nc3c(cnn3-c3ccc(C)cc3)c2=O)cc1	-2.79%	–
O=C(CSc1nc(-c2cccc(F)c2)[nH]c1-c1ccccc1)Nc1ccc2c(c1)OCO2	–	8.91 µM [quencher] (active)
CCOC(=O)c1c(NC(=O)C(C)Sc2c[nH]c3ccccc23)sc2c1CCC2 (centres undefined)	–	7.94 µM [quencher] (active)
COc1cc(OC)c(OC)cc1/C=C/c1nc2cc3ccccc3cc2c(=O)n1-c1ccc(F)c(Cl)c1	-17.3%	–
Cc1nc2cc3c(cc2s1)OCO3	-5.34%	–
CCCCS(=O)(=O)c1oc(-c2cccs2)nc1S(=O)(=O)c1ccccc1	-11%	–
O=c1cc(O)nc(SCc2ccccc2Cl)[nH]1	-4.9%	–
CCC1CCCCN1C(=O)Cn1c(=O)n(CCCCCC(=O)NCc2ccccc2)c(=O)c2sccc21 (centres undefined)	-9.54%	–
CCOC(=O)C1CCCN(C(=O)c2ccc(-n3ccc4ccccc43)s2)C1 (centres undefined)	-5.78%	–
Cc1ccc(C)c(N2CCN(C(=O)Cn3ncc4c(=O)oc5ccc(C)cc5c43)CC2)c1	-10.9%	–
Cc1[nH]c2ccccc2c1CCN(Cc1cccs1)C(=S)NC(C)(C)C	-17.2%	–
CCOC(=O)c1c(NC(C)=O)c2c3c(sc2n1Cc1c(C)cc(C)cc1C)CCCC3	1.76%	–
Oc1ccc(-c2nc3ccc(Cl)cn3c2Nc2ccc3c(c2)OCO3)cc1	-29.6%	–
CCOC(=O)Cc1csc(NC(=O)Nc2ccccc2)n1	-12.3%	–
CC(=O)Nc1ccc(NC(=O)C2CCCN(S(=O)(=O)c3ccc4c(c3)CCCC(=O)N4)C2)cc1 (centres undefined)	2.46%	–
CCc1ccc(NC(=O)c2cc(S(=O)(=O)NC3CCCCCC3)ccc2F)cc1	-23.9%	–

Compound	activity change, negative = decrease	Potency
CCCC(=O)Nc1nc2ccc(NC(=O)c3c(F)c(F)c(OC)c(F)c3F)cc2s1	-26.7%	–
CCCn1c2ccccc2c2cnn(CC(=O)N(CC)c3cc(C)ccc3C)c(=O)c21	-14.2%	–
COc1ccc(CCNC(=O)c2ccc3c(c2)sc2nc(-c4ccc(C)cc4)cn23)cc1OC	12.4%	–
COc1ccc(/C=N/NC(=O)c2ccc(Cl)cc2)cc1COC(C)=O	-20.2%	–
COc1ccc2[nH]cc(CCNc3ncnc4ccc(-c5ccccc5CN(C)C)cc34)c2c1	-18.8%	–
COc1ccc(NC(=O)CSc2nccn2C2CCCC2)cc1OC	-6.75%	–
O=C(CSCc1cnn(-c2ccccc2)c1-n1cccc1)NCc1ccc(Cl)cc1	14.4%	–
CC(NC(=O)COC(=O)c1ccc2c(c1)OCO2)c1ccccc1 (centres undefined)	-7.88%	–
CCN(CC)CC(=O)c1c[nH]c2ccc(OC)cc12	-29.7%	–
Cc1ccc(Nc2ccccc2N)cc1	-26.2%	–
CCOc1cc(C2C(C(=O)OC(C)C)=C(C)NC3=C2C(=O)CCC3)cc([N+](=O)[O-])c1O (centres undefined)	-9.75%	–
COc1ccc(Nc2ncnc3sc(-c4ccccc4)cc23)c(OC)c1	–	14.1 µM [quencher] (active)
CSC(=S)N/N=C/c1c[nH]c2ccccc12	–	12.6 µM [quencher] (active)
CC(C)=CCc1c(O)c(CC=C(C)C)c2occ(-c3ccc(O)cc3)c(=O)c2c1O	–	15.8 µM [quencher] (active)
O=C(CCS(=O)(=O)c1ccccc1)N(Cc1cccnc1)c1nc2c(F)cccc2s1	1.43%	–
CCN(CCCNC(=O)c1cc2cc3cc(OC)ccc3nc2s1)c1ccccc1	–	4.47 µM [quencher] (active)
CCOC(=O)CN1C(C(=O)c2ccccc2)=C(OC(=O)C(C)(C)C)c2ccccc2S1(=O)=O	-7.8%	–
Cc1oc(-c2ccccc2)nc1Cn1c(SCc2cccc(C(F)(F)F)c2)nc2cccnc21	-22.8%	–
Cn1c(SCC(=O)N2CCCc3ccccc32)ncc(C(=O)Nc2ccc(F)cc2)c1=O	-19.2%	–
CCOc1ccccc1C(=O)NCC(c1ccc(N(C)C)cc1)N1CCCC1 (centres undefined)	4.45%	–
Cc1ccc(Cl)cc1NC(=O)CCS(=O)(=O)c1ccc(Br)s1	-2.67%	–
CN1CCN(C2(CNC(=O)COc3ccc(C(C)(C)C)cc3)CCCCC2)CC1	-8.9%	–

From PubChem BioAssay AID1463 (National Center for Advancing Translational Sciences (NCATS), 2008)
